From PubChem BioAssay (Tox21)
Inconclusive results are not listed. Unmarked numbers belong to inactive results. Activity calls are given as the source filed them. Calls follow the shape of the full dose curve.

Biological target: Muscarinic acetylcholine receptor M1 (Homo sapiens) (UniProt P11229)
Experiment: Cholinergic receptor muscarinic 1 (CHRM1) small molecule antagonists, cell-based qHTS assay (AID 1963588); also: nearly all actives have a fitted effect of over 40% in size
Settings: CHRM1-CHO antagonist mode, calcium flux fluorescence; series mostly up to 61.5 µM; activity, negative = inhibition: at the top concentration
From the text: National Center for Advancing Translational Sciences [NCATS]
Division of Preclinical Innovation [DPI]
U.S. Environmental Protection Agency [EPA]
National Institutes of Environmental Health Sciences [NIEHS]
National Toxicology Program [NTP]
U.S. Food and Drug Administration [FDA]
The CHRM1 is a muscarinic receptor. This receptor plays a crucial role in learning and memory processes and has long been identified as a promising therapeutic target for the improvement of cognitive decline in Alzheimer's disease (AD). The CHRM1-CHO cell line stably expressing human muscarinic acetylcholine receptor M1 (CHRM1) can be used for screening agonists and antagonists of interactions between CHRM1 and its ligands. The CHRM1-CHO Calcium Flux Assay is a homogeneous fluorescence-based assay for detecting the intracellular calcium level using FDSS kinetic plate reader system.
Tox21 Assay Protocol Summary:
CHRM1-CHO cells were dispensed at 1000 cells/3uL/well in 1536-well black-clear bottom plates using a Multidrop Dispenser. After the assay plates were incubated at a 37 C/5% CO2 incubator for 18 h, 3 uL of Dye Loading Buffer was transferred to the assay plate by a Flying Reagent Dispenser. The assay plates were incubated at 37 C for 1h. For antagonist mode, 23 nL of compounds dissolved in DMSO, positive controls or DMSO only was transferred to the assay plate by a pin tool. After 5 min incubation at room temperature, 1.5 uL of acetylcholine at 50nM was added to each well. The fluorescence intensity in the plates was measured using FDSS 7000EX kinetic plate reader for 3 min at 1 sec intervals. Each test compound was measured at 15 concentrations in three independent runs.
% is scaled to controls: 0 for no effect and ±100 for the full control effect.

Muscarinic acetylcholine receptor M1 (Homo sapiens), sequence (P11229 whole entry, looked up): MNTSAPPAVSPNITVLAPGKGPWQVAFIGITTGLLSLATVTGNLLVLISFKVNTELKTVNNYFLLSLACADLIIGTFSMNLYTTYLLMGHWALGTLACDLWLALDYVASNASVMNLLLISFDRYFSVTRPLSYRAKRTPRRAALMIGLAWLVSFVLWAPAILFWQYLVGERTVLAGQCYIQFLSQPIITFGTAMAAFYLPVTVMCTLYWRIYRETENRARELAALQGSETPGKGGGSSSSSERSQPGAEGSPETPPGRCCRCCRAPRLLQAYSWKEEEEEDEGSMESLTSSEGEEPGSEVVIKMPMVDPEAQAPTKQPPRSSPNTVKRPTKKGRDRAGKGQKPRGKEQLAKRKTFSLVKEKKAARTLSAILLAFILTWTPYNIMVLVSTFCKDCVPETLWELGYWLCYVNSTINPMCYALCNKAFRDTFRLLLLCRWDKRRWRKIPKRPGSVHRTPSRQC

Compound	activity, negative = inhibition	Potency
C[C@@H]1C[C@H]2[C@@H]3C[C@H](F)C4=CC(=O)C(Cl)=C[C@]4(C)[C@@]3(F)[C@@H](O)C[C@]2(C)[C@@]1(O)C(=O)CO	-4.65% [at 28.3 µM]	
C=C(C)C(=O)OCCOC1CC2CC1C1C=CCC21 (stereo not given)	-3.13%	
Nc1ccc([N+](=O)[O-])cc1O	-17%	
CCCCCCC#CC(=O)OC	25.3%	
Cc1c(O)cccc1O	5.32%	
Cn1c(NCCN(CCO)CCCc2ccc([N+](=O)[O-])cc2)cc(=O)n(C)c1=O	1.01% [at 28.3 µM]	
[O-][n+]1ccccc1SSc1cccc[n+]1[O-]	9.35% [at 12.6 µM]	
CCN(Cc1cccc(S(=O)(=O)O)c1)c1ccc(C(=C2C=CC(=[N+](CC)Cc3cccc(S(=O)(=O)O)c3)C=C2)c2ccc(O)cc2S(=O)(=O)[O-])cc1	-6.79% [at 28.3 µM]	
CCCCN1C(=O)c2ccccc2C1=O	-7.16%	
CC(C)N1C(=O)c2ccccc2C1=O	3.22%	
CCCCCCCC/C=C\CCCCCCCC(=O)OC(CO)CO	9.9%	
OC/C(Br)=C(\Br)CO	3.71%	
O=C1NC(=O)C2CC=CCC12 (stereo not given)	12.9%	
CCCCN1C(=O)[C@@H]([C@H](O)C2CCCCC2)NC(=O)C12CCN(Cc1ccc(Oc3ccc(C(=O)O)cc3)cc1)CC2	2.36%	
CC1=Nc2ccc3ccccc3c2C1(C)C	1.44%	
COc1cc(NS(=O)(=O)c2ccc(N)cc2)nc(C)n1	14% [at 28.3 µM]	
O=C(O)COc1nn(Cc2ccccc2)c2ccccc12	-0.382% [at 28.3 µM]	
CC(CC=O)c1ccccc1 (stereo not given)	-1.4%	
O=C(Nc1ccc(S(=O)(=O)N2CCOCC2)cc1)c1cc(Cl)ccc1NS(=O)(=O)c1ccc(Cl)s1	-1.84% [at 28.3 µM]	
CCN(CCC#N)c1ccc(N=Nc2c(Cl)cc([N+](=O)[O-])cc2Cl)cc1	5.15%	

Compound	activity, negative = inhibition	Potency
CC(=O)/C=C/C=C1/C2CCC(C2)C1(C)C (stereo not given)	1.13% [at 28.3 µM]	
O=c1[nH][nH]c2ccccc12	2.24%	
C=O	5.16%	
CCn1ccc(NS(=O)(=O)c2ccc(N)cc2)nc1=O	1.17% [at 28.3 µM]	
O=C(OCC(COC(=O)c1cccnc1)(COC(=O)c1cccnc1)COC(=O)c1cccnc1)c1cccnc1	5.94% [at 28.3 µM]	
Oc1ccc2ccccc2c1		inactive
CCCCCCCCCCCCCCC[C@H](O)[C@@H](N)CO	110% [at 28.3 µM]	
C=C(C)C(=O)OCCOCCOCCOCCOC(=O)C(=C)C	17%	
N#CCCNCCC#N	12.7%	
C=CCc1cc(S(=O)(=O)c2ccc(O)c(CC=C)c2)ccc1O	1.42%	
CCOC(=O)/C=C(C)/C=C/C=C(C)/C=C/c1c(C)cc(OC)c(C)c1C	3.59% [at 28.3 µM]	
CCN(CC)c1ccc(N=Nc2ccccc2)cc1	46.4%	
CCCOc1sc(C(=O)N2CCC(c3cc(CN)ccc3F)CC2)c(C)c1Br	-50.8%	
O=C(NN1CCCC1)NS(=O)(=O)c1ccc(Cl)cc1	-11.5% [at 28.3 µM]	
C[C@H]1COc2c(C3(N)CC3)c(F)cc3c(=O)c(C(=O)O)cn1c23	-15.6% [at 28.3 µM]	
CCOCC(C)O (stereo not given)	-16.8%	
CC(=O)OCCC(C)CC(C)(C)C (stereo not given)	5.31%	
c1ccc2c(c1)-c1ccc3ccc4cccc5cc-2c1c3c45	-23.2% [at 28.3 µM]	
CC(C)c1ccccc1N	-13.8%	
O=C(CC(=O)C(F)(F)F)c1ccccc1	9.43%	
